Compound activity as filed in PubChem.
Gli-Sufu antag – Gli-Sufu pathway antagonists, primary screen, luciferase luminescence, Sufu-KO-LIGHT cells, uHTS. Sufu-KO-LIGHT fibroblasts, Gli luciferase reporter luminescence. inhibition, % at 5 µM. 0.74% of 340,000 active. AID 588413, 2011;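 active = inhibition above about 55%, limit read from the data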;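 also: 0% = DMSO-treated cells and 100% = wells with medium but no cells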
NR2F2 inh – NR2F2 transcriptional activity inhibitors, primary screen, cell-based, luciferase reporter, HEK293T, luminescence; AID 686940, 2013; inhibition, % at 8.6 µM; COUP transcription factor 2 (Homo sapiens), P24468; 0.7% of 370,000 active; HEK293T NGFI-A luciferase reporter;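 active = inhibition above a per-plate cutoff, mean inhibition of test wells between control levels plus 3 SD, cut at about 38% in these data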;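 also: cells cotransfected with COUP-TFII expression vector driving the NGFI-A reporter; 0% = median of COUP-TF2 test wells and 100% = reporter-only cells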
Target sequence (P24468 whole entry, looked up): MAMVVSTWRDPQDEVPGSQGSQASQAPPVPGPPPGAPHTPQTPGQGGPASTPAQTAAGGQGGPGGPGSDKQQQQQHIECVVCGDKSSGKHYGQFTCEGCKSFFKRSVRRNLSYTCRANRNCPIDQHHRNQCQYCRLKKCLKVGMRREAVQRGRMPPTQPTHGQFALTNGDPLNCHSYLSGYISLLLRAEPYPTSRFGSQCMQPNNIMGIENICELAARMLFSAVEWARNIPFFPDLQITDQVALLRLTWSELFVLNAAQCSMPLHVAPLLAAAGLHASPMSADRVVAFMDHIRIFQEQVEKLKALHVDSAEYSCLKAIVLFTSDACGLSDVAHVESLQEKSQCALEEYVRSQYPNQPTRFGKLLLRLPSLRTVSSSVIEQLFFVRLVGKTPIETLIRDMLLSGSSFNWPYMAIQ
697 NFkB inh – inhibitors of PMA/ionomycin-induced NF-kB reporter, 697 cells, primary screen, B-cell NF-kB inhibitor project, cell-based, luminescence, uHTS | 697 B-cell NF-kB luciferase reporter, 16 h | inhibition, % at 4 µM | 0.33% of 330,000 active | AID 435022, 2010; in the data active = inhibition above about 35%
TAG inh – inhibitors of triacylglycerol accumulation, primary screen, cell-based, uHTS, fluorescence, H9c2 | inhibition, % at 12.5 µM | H9c2 cells, Nile Red lipid (TAG) fluorescence; cells loaded with 200 µM oleic acid | 0.66% of 230,000 active;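 active = pattern-corrected inhibition of lipid staining of at least 50% with the nuclear-stain viability signal not falling by more than 50%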;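 also: 0% = DMSO wells and 100% = triacsin C control wells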
Jurkat NFkB inh – inhibitors of induced NF-kB luciferase reporter, primary screen, TCR NF-kB activation inhibitor project, cell-based, luminescence, uHTS | Jurkat, PMA/ionomycin-induced NF-kB luciferase reporter | inhibition, % at 4 µM | 0.53% of 330,000 active | AID 435003, 2010; in the data active = inhibition above about 50%
H9c2 protect – cardioprotection against H2O2-induced cell death, primary screen, uHTS, H9c2 cells, ATPLite luminescence; H9c2 cardiomyocytes, H2O2 injury protection, 2 h; protection from H2O2 cell death, % at 20 µM; 0.63% of 360,000 active; AID 588492, 2011;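 active = compounds giving at least 50% protection of heart cells from peroxide-induced death in the single-dose screen, raw or plate-pattern-corrected value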;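 also: 0% = DMSO wells with peroxide and 100% = DMSO wells without peroxide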
* = called active by the depositor; x = not tested or not shown. Hits are enriched below; roughly 2.6% of the tested compounds scored in any of these assays.

SMILES	Gli-Sufu antag	NR2F2 inh	697 NFkB inh	TAG inh	Jurkat NFkB inh	H9c2 protect
COC(=O)[C@]1(C#N)CC(=O)N(Cc2ccc(Cl)cc2)[C@@H]1c1ccc(OC)cc1	x	-10	x	x	x	x
COc1cc(C2CC=C(C(=O)O)C(c3ccccc3F)N2S(=O)(=O)c2ccc(C)cc2)cc(OC)c1OC (stereo not drawn)	x	6	x	x	x	x
COc1ccc(CCN2C(=O)c3cccc4cccc(c34)C2=O)cc1OC	-11	16	4	x	4	6
CCc1nnc(NC(=O)CCC(=O)N2CCN(S(=O)(=O)c3cc(Cl)ccc3OC)CC2)s1	48	-2	11	x	4	2
O=C(CSc1nnc(-c2ccccc2)o1)NC1CCCC1	-9	5	14	-8	-1	-3
CN(Cc1ccccc1)S(=O)(=O)c1cccc(C(=O)OCC2CCCCC2)c1	x	0	x	x	x	x
CCOC(=O)c1ccc(NC(=O)c2cnccn2)cc1	-48	-21	-37	33	-27	-5
Cc1nc(N2CCN(c3ccccn3)CC2)c2c(C)c(C(=O)Nc3ccccc3F)sc2n1	-20	-5	-8	-9	7	50*
CCOc1ccc(N(CC(=O)Nc2c(C)n(C)n(-c3ccccc3)c2=O)S(=O)(=O)c2ccc3c(c2)N(C(=O)C2CCC2)CC3)cc1	x	-2	x	x	x	x
COC(=O)[C@H](CC(C)C)N1Cc2nnn(Cc3ccccc3)c2-c2ccccc2S1(=O)=O	x	-1	x	x	x	x
COCC(=O)N[C@@H]1C[C@@H]2O[C@H](CO)CC[C@@H]2O[C@@H]1CCc1ccc(-c2ccccc2)cc1	x	14	x	x	x	x
O=C(CCCCC(=O)NN=Cc1ccccc1O)NN=Cc1ccccc1O	-4	-2	x	3	x	60*
O=C(Nc1ccc(C(=O)N2CCOCC2)cc1)c1cnn2c(C(F)F)cc(-c3ccccc3)nc12	12	-1	1	21	-1	55*
CC[C@@H](C(=O)[C@@H](C)[C@@H](O)[C@H](C)[C@@H]1O[C@@H]([C@@H](CC)C(=O)O)CC[C@@H]1C)[C@H]1O[C@]2(C=C[C@@H](O)[C@]3(CC[C@@](C)([C@H]4CC[C@](O)(CC)[C@H](C)O4)O3)O2)[C@H](C)C[C@@H]1C	90*	45*	x	5	x	-36
COc1ccc(C[C@H]2CN3C(=NC[C@H]3Cc3ccccc3)N2CCNC(=O)c2ccc(C)c(Br)c2)cc1	20	x	-1	128	15	-34
Cc1cccc(N2CCN(C(=O)CCc3nc4ccccc4c(=O)[nH]3)CC2)c1C	5	-2	-7	-6	5	50*
CCOc1ccc(N=C(C)C2=C(O)c3ccccc3C2=O)cc1	-9	-48	-158	-22	-103	-10
COC(=O)COc1cccc2c(=O)n(CC(=O)N3CCC(C)CC3)ccc12	8	-12	3	1	-10	1
CCOC(=O)c1c(NC(=O)COC(=O)Cc2n[nH]c(=O)c3ccccc23)sc(C(=O)NC)c1C	-1	-3	7	17	0	106*
COc1ccc(NC(=O)c2cc(-c3ccccc3Cl)no2)cc1	25	-10	5	x	-21	1
CCSc1nc2ccccc2n1CC(N)=O	-1	2	11	x	-6	-4
CCN(CC)C(=O)c1ccc2c3c(cccc13)C(=O)N(CCc1ccc(OC)c(OC)c1)C2=O	12	x	-2	x	-3	71*
CCCCCc1ccc(OCCCC[n+]2ccccc2)c(CCCCC)c1	83*	x	13	32	45	-24
O=C1c2ccccc2NC(c2ccccc2O)N1O (stereo not drawn)	9	6	-12	x	-4	52*
CCCC#C/C(CCC)=C1\c2ccccc2C(=O)N1c1ccccc1	x	3	x	x	x	x
SMILES	Gli-Sufu antag	NR2F2 inh	697 NFkB inh	TAG inh	Jurkat NFkB inh	H9c2 protect
COc1cccc(Nc2nc3ccccc3n3nnnc23)c1	-20	-41	-46	4	-33	68*
O=C(/C=C/c1ccco1)Nc1nc(-c2ccccn2)cs1	-28	-32	-31	20	-8	50*
Cc1ccccc1NC(=O)N(C)[C@H]1C[C@H]2c3[nH]c4c(-c5ccc6c(c5)OCO6)cccc4c3CCN2C[C@H]1[C@H](C)O	x	-11	x	x	x	x
CC(C)CN1C(=O)C[C@@]2(C(=O)N(C)c3ccc(NS(=O)(=O)C4CCCCC4)cc32)C1c1ccccc1 (stereo partly drawn)	x	11	x	x	x	x
O=C(NN1C(=O)/C(=C\c2cccnc2)SC1=S)C(c1ccccc1)c1ccccc1	-12	9	9	x	-2	60*
O=C(NC1CCCC1)C1(C(=O)C2CC2)CC(c2ccccc2C(F)(F)F)=NO1 (stereo not drawn)	x	-3	x	x	x	x
COc1ccc(O)c(CNn2c(-c3ccc(Br)cc3)nc3ccccc3c2=O)c1	-10	8	4	-1	1	50*
COc1cc(-c2cc(C(=O)OCC(=O)NC3CC3)c3ccccc3n2)cc(OC)c1OC	7	-6	18	-1	-1	64*
CC(=O)Nc1cccc(-c2cc(NC(C)=O)c3ncc(-c4cccc(C(C)=O)c4)n3c2)c1	x	-12	x	5	x	59*
COC(=O)C1CCN(C(=O)CCn2nnc(-c3cccs3)n2)CC1	x	14	x	x	x	x
O=C(CSc1nc2ccccc2c(=O)[nH]1)N1CCCCCC1	-9	-18	21	8	-8	51*
O=C(NN=Cc1ccc(O)cc1O)c1ccccc1NS(=O)(=O)c1cccs1	19	-27	6	2	7	51*
Cc1ccc2c(Cl)cc(Cl)c(O)c2n1	59*	11	x	17	x	23
COc1cc(C(=O)N/N=C/c2ccc(OC(=O)c3ccccc3Cl)cc2)ccc1O	-5	-11	13	2	-2	52*
N#C/C(=C\c1ccc(O)c(O)c1)C(=O)Nc1ccccc1	29	-5	-77	-12	17	55*
c1ccc2c(c1)CCCN2c1nc2ccccc2n2cnnc12	-8	-12	-29	12	-31	54*
COc1ccc(Cl)c(-c2cc(C(=O)Nc3ccc(C)c(NS(C)(=O)=O)c3)[nH]n2)c1	x	25	x	5	x	5
COc1cc(C(=O)NCCCNc2nc3cc(C)cc(C)c3cc2C#N)cc(OC)c1OC	0	-2	-16	11	-8	81*
COc1ccccc1C(=O)NNC(=O)c1ccccc1[N+](=O)[O-]	-3	10	7	x	2	2
c1ccc2sc(-c3csc4c3CCNC4)nc2c1	x	-30	x	x	x	x
O=C(c1ccccc1)n1ccc2ccc(-c3ccc4ccn(Cc5ccccc5)c4c3)cc21	x	-10	x	x	x	x
CC(C)C(=O)NC(c1cccs1)c1cc([N+](=O)[O-])c2cccnc2c1O (stereo not drawn)	-10	x	-6	x	-5	56*
CCN(CC(=O)Nc1ccc(OC)cc1)C(=O)c1cc(-c2cccs2)nn1-c1ccccc1	4	0	33	0	13	69*
